This passage reports growth results from PubChem BioAssay (NCI).

Compounds without any hit were thinned out: in the full panel of roughly 83,000, 20% have a hit.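 For each line, cells grew in 96-well plates with the test compound present at a single concentration for 48 hours.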 The source made the active and inactive calls.

This experiment has as its system SK-MEL-2 melanoma. The experiment in a line: NCI-60 one-dose screen, 48 h (100 = growth as untreated, 0 = no growth, -100 = all killed). Particulars: 10 µM unless noted. The method, then: Growth inhibition of the SK-MEL-2 human tumor cell line is measured as a screen for anti-cancer activity. Cells are grown in 96 well plates and exposed to the test compound for 48 hours. Compounds are tested at a single concentration, which is 10^-5 M for most compounds. The reported endpoint is percent growth (GI% or GIPRCNT), where numbers from 0 - 100% represent growth inhibition, and numbers from -100% - 0 represent cell death. For example, a value of 40 represents 60% growth inhibition. A value of 0 means no net growth occurred over the course of the experiment. A value of -40 indicates 40% of cells at the beginning of the experiment died by the end of the experiment. A value of -100 means all cells are dead at the end of the experiment.
NCI-60 Human Tumor Cell Lines Screen was performed using the standard one-dose NCI protocol, which is described in more detail at https://dtp.cancer.gov/discovery_development/nci-60/default.htm.
Compounds with GIPRCNT values below 10 were considered active. Activity score was based on GIPRCNT using the following formula: […]
Score is 0 for GIPRCNT values of 100 or above, 50 for GIPRCNT values of 0, and 100 for GIPRCNT values of -100.
Take `COc1cc2c(c(O)c1Cl)C(=O)c1c(O)cc(C[C@H](C)O)cc1[C@H]2[C@H]1c2cc(C[C@H](C)O)cc(O)c2C(=O)c2c1cc(OC)c(Cl)c2O`: the growth is -31.6% (active). To `Cc1ccc(NS(=O)(=O)c2ccc(-c3cnc(C4CC4)o3)cc2)cc1C(F)(F)F` belongs 84.8% (inactive); to `COC(=O)C(OC(C)=O)C(OC(C)=O)c1ccc(OC)c(OC)c1` (stereo not given), 96.5% (inactive); to `CC(C)N1C(=O)/C(=C2\SC(=S)N(C(C)C)C2=O)SC1=S`, 96.8% (inactive).

Consider `CC(=O)c1ccc(NS(=O)(=O)c2cccc(C(=O)Nc3ccc(Br)cc3)c2)cc1`, for which the growth is 41% [25 µM] (inactive). To `O=c1c2c(c(=O)n1O)c1c3ccc[nH]c3nc1c1nc3[nH]cccc3c12` belongs 99.4% (inactive). To `Nc1c(C(=O)Nc2ccnc3ccccc23)sc2nc3c(cc12)CN(Cc1ccccc1)CC3` belongs 101% (inactive); to `O=C(Cn1c[n+](CC(=O)c2ccc([N+](=O)[O-])cc2)c2ccccc21)Nc1cccc2cccnc12`, 41.4% (inactive); to `CCc1ccc(CNc2ccc(N3CCOCC3)c(C(=O)O)c2)cc1`, 82.7% (inactive). Then `C=C1C(=O)O[C@H]2[C@H]1CC/C(COC(=O)NCc1c[nH]c3ccc(Br)cc13)=C\CC[C@@]1(C)O[C@@H]21`, with 1.8% (active).

Consider `COc1ccc2nc(-c3ccc(-c4noc(-c5cc(OC)c(OC)c(OC)c5)n4)cc3)[nH]c2c1`, for which the growth is 99.2% (inactive). To `O=[N+]([O-])c1ccc(N=Nc2cc(S(=O)(=O)O)c3cccc(S(=O)(=O)O)c3c2O)cc1` belongs 106% (inactive); to `COc1ccc(-c2nc([C@@H](C)Sc3nc(N)cc(N)n3)c(C)s2)cc1OCCN1CCOCC1`, 104% (inactive); to `Cc1cc(C)c(S(=O)(=O)Oc2ccccc2[N+](=O)[O-])c(C)c1`, 7.67% (active). As to `Cn1c2ccccc2c2c3c(c4c5ccccc5n(C)c4c21)C(=O)OC3`, the growth was 107% (inactive). To `C=C1C(=O)O[C@H]2[C@H]1CC/C(CNS(=O)(=O)c1cccc3ccccc13)=C\CC[C@@]1(C)O[C@@H]21` belongs 59.4% (inactive); to `CN[C@@H](C)C(=O)N[C@H]1CCS[C@H]2CC(C)(C)[C@@H](C(=O)N[C@H]3c4ccccc4C[C@H]3OCC#CC#CCO[C@@H]3Cc4ccccc4[C@@H]3NC(=O)[C@H]3N4C(=O)[C@@H](NC(=O)[C@H](C)NC)CCS[C@H]4CC3(C)C)N2C1=O`, 73.7% (inactive).

With `Cc1cccc(-c2cn3ccnc3c(-c3ccc4ncn(Cc5ccccc5)c4c3)n2)c1`, the growth was 93.7% (inactive). Then `O=[N+]([O-])c1cc(Br)c2cccc3c2c1CC3`, with 118% (inactive); and `O=C(CSc1nc2ccccc2[nH]1)NCc1ccccc1`, with 120% (inactive). To `COc1ccc(C(=O)c2cc(C)c(OC)c(C)c2)c(OC)c1OC(=O)C(Cl)Cl` belongs 24.4% (inactive). Then `O=c1[nH]nc(-c2ccccc2)c2sc3ncc(-c4ccc(Br)cc4)n3c12`, with 18.4% (inactive). In the case of `COc1cc(C(=O)Nc2cc3c(cc2Oc2cc(C)cc(C)c2)C(=O)N(C)[C@@H](CC(=O)N(C)O)C(=O)N3)c(Br)c(OC)c1OC`, the growth is -55.3% (active). Then `CC(=O)N1N=C(c2ccc(-n3ccc(C(F)(F)F)n3)c(F)c2)CC1c1ccc[nH]1` (stereo not given), with 94% (inactive).

Consider `Cc1cccc(NC(=O)Nc2ccc(-n3cnc4cc(-c5ccc(O)cc5)ccc43)cc2)c1`, for which the growth was 18.1% (inactive). Then `CCOC(=O)c1cc(C(=O)c2ccc(OC)c(OC)c2)n2c1ccc1ccccc12`, with 104% (inactive); and `COc1cc(C2=NN(C(C)=O)C(c3cc(OC)c(OC)c(OC)c3)C2)ccc1O` (stereo not given), with 37.9% (inactive); and `CC(Sc1nc2sc3c(c2c(=O)n1-c1ccc(Cl)cc1)CCCC3)C(=O)Nc1nc(-c2ccc(Br)cc2)cs1` (stereo not given), with 101% (inactive). To `Cc1ccc(C(=O)/C(=C\c2ccc([N+](=O)[O-])cc2)S(=O)Cc2ccc(Cl)cc2)cc1` (stereo not given) belongs 72.7% (inactive); to `CCOC(=O)Oc1c(OC)cc(C(=O)c2ccc(OC)c(O)c2OC)cc1OC`, 24.8% (inactive); to `O=C1/C=C/[C@@H](O)[C@@H]2C[C@@H](O)C[C@H]2/C=C/CCC[C@H](CCc2cccc3ccccc23)O1`, -9.52% (active). Then `COc1ccc(C(=O)c2cc(C)c(OC)c(C)c2)c(OC)c1NC(C)=O`, with 26% (inactive). For the compound `COc1cc2cc(CN3CCN(c4nccc(-c5ccc6ccccc6c5)n4)CC3)c(=O)[nH]c2cc1OC`, the growth is 97.8% (inactive). To `COc1cc(/C=N/NC(=O)c2cnn3c2NC(c2ccccc2)C3)ccc1Oc1ccccc1` (stereo not given) belongs 1.74% (active); to `COc1cc2nc(-c3ccc(Cl)cc3)cc(OCCCN3CCCC3)c2cc1OC`, 71.1% (inactive); to `COc1cc(/C=C\c2cc(OC)c(OC)c(OC)c2)cc(NC(=O)/C=C/c2cc(OC)c(OC)c(OC)c2)c1OC`, 47% (inactive). Then `C[C@@H](Nc1ncnc2ccc(-c3cnc(N)nc3)cc12)c1ccc(F)cc1`, with 101% (inactive); and `N#CC1=C(/N=C/c2ccccc2)Oc2c(ccc3ccccc23)C1c1ccc([N+](=O)[O-])cc1` (stereo not given), with 90.8% (inactive). To `O=C(Nc1ccccc1C(=O)N/N=C(\c1ccccc1)c1ccccn1)c1ccc(F)cc1` belongs 37.2% (inactive). Turning to `COC(=O)N[C@H]1CCc2c(Cl)c(OC)c(OC)c(OC)c2-c2ccc(SC)c(=O)cc21`, the growth is 42.4% (inactive).
